According to the supplement of paper PMC11732987, “Enantioselective OTUD7B fragment discovery through chemoproteomics screening and high-throughput optimisation” (Communications Chemistry, 2025):

Tests used:
Assay in all cases: log2 ratio of Biotin-Ahx-Ub-VS probe labelling (fragment/DMSO); higher = less target engagement (more negative = stronger competition), active = hit call of the paper (q ≤ 0.05, log2 ratio ≤ -1)
Conditions in all cases: compound concentration: 200 uM; treatment time: 3 h
USP19 = target: T1, USP19 (UniProt O94966)
T1 sequence (whole entry): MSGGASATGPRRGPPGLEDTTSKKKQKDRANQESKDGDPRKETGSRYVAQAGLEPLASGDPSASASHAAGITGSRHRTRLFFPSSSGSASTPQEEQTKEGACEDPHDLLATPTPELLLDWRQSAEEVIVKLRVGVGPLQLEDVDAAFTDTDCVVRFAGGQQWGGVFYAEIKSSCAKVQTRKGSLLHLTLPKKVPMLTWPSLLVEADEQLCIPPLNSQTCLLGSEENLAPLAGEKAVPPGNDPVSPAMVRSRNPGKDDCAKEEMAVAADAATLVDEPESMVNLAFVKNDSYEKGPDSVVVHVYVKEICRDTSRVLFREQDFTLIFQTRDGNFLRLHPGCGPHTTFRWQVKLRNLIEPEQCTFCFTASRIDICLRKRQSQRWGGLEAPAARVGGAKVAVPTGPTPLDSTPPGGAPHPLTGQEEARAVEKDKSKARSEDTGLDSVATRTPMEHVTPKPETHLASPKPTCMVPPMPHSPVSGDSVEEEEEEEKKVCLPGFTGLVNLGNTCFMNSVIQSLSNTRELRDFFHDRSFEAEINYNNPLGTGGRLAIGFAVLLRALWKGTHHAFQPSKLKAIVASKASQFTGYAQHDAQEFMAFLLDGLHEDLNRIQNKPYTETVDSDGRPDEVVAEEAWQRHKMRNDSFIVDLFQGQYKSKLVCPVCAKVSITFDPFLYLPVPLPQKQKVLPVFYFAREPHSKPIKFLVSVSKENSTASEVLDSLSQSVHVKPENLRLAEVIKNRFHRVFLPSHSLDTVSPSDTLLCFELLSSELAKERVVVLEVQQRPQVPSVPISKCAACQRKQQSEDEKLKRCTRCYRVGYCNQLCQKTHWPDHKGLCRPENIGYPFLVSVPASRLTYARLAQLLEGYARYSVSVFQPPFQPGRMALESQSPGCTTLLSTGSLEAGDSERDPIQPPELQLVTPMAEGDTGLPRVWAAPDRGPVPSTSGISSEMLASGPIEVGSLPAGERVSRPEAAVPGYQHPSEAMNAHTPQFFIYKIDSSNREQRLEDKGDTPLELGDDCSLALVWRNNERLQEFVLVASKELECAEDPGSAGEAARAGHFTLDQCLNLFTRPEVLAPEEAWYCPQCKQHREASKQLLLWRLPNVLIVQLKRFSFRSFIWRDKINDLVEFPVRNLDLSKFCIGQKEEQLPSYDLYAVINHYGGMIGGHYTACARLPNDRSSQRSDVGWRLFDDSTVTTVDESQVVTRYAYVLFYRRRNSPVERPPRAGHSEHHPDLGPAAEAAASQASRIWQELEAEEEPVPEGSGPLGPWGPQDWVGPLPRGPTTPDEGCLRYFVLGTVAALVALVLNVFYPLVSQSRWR
In short: (§1)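 Each value is an average log2 ratio of fragment to vehicle, tested by unpaired t-test. The underlying Spectronaut label-free quantities were global-median-normalised, and only proteins with ≥2 unique peptides were included. Triplicate HEK293T lysate samples (495 µg) were exposed to fragment at 200 µM or vehicle for 3 h, then to Biotin-Ahx-Ub-VS at 0.5 µM final for 1 h, before NeutrAvidin enrichment of labelled DUBs, LysC and trypsin digestion, and diaPASEF LC-MS/MS.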

USP24 = USP24 (UniProt Q9UPU5)
In short: as §1

USP25 = target: T2, USP25 (UniProt Q9UHP3)
T2 sequence (whole entry): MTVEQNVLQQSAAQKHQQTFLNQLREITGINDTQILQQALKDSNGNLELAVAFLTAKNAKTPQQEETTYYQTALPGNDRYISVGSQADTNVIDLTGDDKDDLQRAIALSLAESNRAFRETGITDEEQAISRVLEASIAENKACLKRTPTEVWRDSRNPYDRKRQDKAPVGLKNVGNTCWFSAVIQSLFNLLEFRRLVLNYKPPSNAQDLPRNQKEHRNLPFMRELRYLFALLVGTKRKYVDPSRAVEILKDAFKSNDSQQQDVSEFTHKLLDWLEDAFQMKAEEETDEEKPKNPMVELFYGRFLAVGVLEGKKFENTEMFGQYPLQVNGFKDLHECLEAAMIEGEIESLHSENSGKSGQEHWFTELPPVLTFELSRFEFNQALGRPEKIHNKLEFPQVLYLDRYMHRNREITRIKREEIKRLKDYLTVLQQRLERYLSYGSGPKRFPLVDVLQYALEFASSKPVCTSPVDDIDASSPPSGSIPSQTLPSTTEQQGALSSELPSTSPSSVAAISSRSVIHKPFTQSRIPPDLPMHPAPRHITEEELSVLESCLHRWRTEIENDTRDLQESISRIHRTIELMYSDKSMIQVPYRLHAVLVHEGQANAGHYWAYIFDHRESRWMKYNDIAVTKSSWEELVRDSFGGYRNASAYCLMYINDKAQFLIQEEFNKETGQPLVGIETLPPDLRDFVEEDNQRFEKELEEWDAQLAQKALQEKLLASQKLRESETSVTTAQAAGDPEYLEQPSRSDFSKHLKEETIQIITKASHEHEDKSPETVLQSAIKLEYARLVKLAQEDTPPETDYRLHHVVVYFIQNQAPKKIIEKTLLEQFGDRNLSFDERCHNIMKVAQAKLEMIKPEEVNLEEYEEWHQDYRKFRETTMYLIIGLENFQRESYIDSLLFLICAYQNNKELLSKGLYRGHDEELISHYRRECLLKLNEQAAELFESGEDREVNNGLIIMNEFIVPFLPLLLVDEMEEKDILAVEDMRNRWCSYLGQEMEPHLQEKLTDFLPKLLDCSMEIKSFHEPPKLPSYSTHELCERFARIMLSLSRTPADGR
In short: as §1

USP28 = target: T3, USP28 (UniProt Q96RU2)
T3 sequence (whole entry): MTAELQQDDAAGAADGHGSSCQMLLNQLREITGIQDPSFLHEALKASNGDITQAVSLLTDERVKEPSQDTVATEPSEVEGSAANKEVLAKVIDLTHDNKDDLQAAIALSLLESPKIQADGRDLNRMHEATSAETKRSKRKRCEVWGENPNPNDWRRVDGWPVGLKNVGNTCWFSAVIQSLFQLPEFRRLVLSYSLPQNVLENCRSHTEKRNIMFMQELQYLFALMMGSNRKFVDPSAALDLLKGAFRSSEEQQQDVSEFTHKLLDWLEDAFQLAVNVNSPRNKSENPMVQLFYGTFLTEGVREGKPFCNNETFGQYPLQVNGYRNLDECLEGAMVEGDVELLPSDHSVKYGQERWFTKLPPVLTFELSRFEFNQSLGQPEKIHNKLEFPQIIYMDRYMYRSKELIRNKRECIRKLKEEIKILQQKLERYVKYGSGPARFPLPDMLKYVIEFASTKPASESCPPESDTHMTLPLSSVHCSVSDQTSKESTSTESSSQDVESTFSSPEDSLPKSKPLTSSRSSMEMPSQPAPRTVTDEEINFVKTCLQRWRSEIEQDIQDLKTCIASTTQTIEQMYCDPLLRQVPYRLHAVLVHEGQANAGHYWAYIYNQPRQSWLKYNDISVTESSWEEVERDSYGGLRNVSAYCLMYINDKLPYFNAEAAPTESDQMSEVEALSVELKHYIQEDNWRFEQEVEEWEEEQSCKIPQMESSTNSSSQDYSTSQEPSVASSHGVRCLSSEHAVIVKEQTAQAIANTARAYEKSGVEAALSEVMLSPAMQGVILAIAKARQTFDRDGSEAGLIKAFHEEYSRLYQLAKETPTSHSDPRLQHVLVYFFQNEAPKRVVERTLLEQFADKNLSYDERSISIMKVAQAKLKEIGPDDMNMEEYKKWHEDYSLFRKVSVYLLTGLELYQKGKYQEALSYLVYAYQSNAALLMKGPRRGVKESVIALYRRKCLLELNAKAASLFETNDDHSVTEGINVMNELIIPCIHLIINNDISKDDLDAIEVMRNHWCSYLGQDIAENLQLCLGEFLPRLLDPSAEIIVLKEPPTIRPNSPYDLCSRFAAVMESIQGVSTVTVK
In short: as §1

Measured: log2 ratio of Biotin-Ahx-Ub-VS probe labelling

USP24, sequence (Q9UPU5 whole entry): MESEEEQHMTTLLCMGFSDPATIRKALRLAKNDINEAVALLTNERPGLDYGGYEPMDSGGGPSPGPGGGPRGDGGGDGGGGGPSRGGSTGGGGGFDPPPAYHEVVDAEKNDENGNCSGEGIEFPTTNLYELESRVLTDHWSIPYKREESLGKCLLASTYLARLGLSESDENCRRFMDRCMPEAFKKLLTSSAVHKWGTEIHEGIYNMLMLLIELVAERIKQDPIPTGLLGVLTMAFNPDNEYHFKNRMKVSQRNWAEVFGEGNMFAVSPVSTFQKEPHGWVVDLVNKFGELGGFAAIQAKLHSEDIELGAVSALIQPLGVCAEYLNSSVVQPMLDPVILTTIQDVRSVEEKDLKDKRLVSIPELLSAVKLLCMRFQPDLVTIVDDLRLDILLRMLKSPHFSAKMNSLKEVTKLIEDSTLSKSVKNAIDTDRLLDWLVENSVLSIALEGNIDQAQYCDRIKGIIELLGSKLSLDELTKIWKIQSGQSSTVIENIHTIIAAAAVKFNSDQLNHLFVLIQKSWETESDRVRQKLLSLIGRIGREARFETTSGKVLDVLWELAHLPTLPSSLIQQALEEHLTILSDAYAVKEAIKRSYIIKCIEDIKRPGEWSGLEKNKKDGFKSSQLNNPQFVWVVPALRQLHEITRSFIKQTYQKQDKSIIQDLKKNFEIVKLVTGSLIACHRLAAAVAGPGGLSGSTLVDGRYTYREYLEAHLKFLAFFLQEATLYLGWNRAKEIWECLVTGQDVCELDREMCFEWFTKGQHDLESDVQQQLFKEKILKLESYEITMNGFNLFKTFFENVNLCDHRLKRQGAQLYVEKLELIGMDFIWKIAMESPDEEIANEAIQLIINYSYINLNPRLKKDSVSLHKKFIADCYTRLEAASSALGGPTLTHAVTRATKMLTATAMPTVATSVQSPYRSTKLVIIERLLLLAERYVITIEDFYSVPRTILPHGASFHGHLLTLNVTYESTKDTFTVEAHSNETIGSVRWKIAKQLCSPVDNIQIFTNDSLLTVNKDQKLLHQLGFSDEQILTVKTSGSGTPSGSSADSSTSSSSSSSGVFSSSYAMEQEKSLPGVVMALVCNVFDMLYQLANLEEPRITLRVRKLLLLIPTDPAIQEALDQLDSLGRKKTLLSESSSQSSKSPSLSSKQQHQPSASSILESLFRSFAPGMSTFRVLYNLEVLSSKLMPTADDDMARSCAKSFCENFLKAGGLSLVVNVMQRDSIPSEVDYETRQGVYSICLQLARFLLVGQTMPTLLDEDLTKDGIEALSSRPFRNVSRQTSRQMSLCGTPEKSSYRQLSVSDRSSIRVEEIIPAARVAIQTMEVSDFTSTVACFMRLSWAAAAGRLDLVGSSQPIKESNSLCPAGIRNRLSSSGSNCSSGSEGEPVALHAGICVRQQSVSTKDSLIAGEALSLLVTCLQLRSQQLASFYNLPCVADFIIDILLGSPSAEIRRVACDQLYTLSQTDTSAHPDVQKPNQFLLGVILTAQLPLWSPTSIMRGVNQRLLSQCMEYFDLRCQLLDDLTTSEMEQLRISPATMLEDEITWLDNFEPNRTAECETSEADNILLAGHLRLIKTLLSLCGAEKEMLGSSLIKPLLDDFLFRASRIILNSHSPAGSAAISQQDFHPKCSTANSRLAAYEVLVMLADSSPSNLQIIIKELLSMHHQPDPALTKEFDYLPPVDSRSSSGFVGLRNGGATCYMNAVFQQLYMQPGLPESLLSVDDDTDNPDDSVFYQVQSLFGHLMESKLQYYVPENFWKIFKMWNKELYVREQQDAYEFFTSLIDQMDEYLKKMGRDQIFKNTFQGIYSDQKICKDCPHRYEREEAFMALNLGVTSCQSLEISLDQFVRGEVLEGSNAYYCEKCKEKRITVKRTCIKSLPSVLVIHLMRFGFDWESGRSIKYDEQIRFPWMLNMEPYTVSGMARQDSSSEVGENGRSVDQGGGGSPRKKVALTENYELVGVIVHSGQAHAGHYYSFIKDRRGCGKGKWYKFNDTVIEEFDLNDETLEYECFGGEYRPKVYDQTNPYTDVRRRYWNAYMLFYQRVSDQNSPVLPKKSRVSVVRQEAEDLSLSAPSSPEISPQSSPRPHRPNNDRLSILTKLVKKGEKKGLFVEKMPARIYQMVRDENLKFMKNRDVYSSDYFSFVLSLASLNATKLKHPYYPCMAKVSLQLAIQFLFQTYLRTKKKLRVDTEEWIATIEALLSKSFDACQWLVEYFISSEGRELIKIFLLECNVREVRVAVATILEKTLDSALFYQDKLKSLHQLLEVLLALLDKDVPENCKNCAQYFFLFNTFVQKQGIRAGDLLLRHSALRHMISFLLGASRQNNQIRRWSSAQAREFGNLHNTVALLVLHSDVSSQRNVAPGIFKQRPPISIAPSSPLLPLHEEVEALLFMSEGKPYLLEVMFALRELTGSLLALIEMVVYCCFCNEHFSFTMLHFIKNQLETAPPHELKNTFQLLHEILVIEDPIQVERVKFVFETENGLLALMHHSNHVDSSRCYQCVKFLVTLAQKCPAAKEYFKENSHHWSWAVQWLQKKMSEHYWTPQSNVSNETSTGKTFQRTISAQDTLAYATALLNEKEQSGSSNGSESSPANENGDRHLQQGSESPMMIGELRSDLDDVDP

Cc1cc(CC(C)NC(=O)CCl)n[nH]1 (centres undefined)
inactive: USP19 -0.257 | USP24 -0.17 | USP25 -0.198 | USP28 -0.332
